Here are results for one sequence from paper PMC7862700, “An all-to-all approach to the identification of sequence-specific readers for epigenetic DNA modifications on cytosine”.

Holding throughout (experiment): DAPPL (digital affinity profiling via proximity ligation, sequencing); 10 mM Tris-HCl pH 7.5, 50 mM NaCl, 1 mM DTT, 4% glycerol, room temperature, 30 min; GST-TFs on glutathione beads, 16-mer random dsDNA library, 0.1% formaldehyde crosslink after washing; high values mean tight binding
The target of one assay is T1, FEV (Homo sapiens, UniProt Q99581 1-238).
T1 sequence: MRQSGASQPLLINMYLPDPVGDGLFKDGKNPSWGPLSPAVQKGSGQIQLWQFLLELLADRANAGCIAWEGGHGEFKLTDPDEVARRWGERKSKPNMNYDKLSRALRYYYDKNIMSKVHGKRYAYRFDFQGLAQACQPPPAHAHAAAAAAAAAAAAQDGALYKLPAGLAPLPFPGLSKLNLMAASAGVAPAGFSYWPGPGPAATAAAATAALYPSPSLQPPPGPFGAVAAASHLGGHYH
As to conditions: protein: recombinant; tags: N-terminal GST; dsDNA, one strand shown. An outline of the steps: (§1)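 Human transcription factors were made in yeast as GST fusions, captured on glutathione beads and barcoded with DNA. With a tag-only sample included, the pool was incubated with 200 nmole of a random double-stranded 16-mer DNA library in Tris/NaCl/DTT/glycerol buffer at room temperature for 30 min, then crosslinked with 0.1% formaldehyde after washing, ligated by proximity, amplified and sequenced. For binding signal, each hexamer's read frequency for a factor is divided by its frequency for the tag-only sample.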

Another assay addresses ETV5 (Homo sapiens, UniProt P41161 1-510). Particulars: protein: recombinant; tags: N-terminal GST; dsDNA, one strand shown. An outline of the steps:
as §1

Another assay has as its target HSF1 (Homo sapiens, UniProt Q00613 1-529). Particulars: protein: recombinant; tags: N-terminal GST; chain copies: 3; dsDNA, one strand shown. An outline of the steps:
as §1

For the next assay, the target named is T2, SPIC (Homo sapiens, UniProt Q8N5J4 1-248).
T2 sequence: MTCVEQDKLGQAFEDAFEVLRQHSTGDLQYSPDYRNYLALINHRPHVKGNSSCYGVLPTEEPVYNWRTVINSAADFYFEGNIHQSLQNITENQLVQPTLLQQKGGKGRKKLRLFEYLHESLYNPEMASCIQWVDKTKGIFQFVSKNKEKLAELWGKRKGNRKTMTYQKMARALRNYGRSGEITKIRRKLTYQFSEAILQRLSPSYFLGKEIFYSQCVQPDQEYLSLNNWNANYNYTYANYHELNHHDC
Particulars: protein: recombinant; tags: N-terminal GST; dsDNA, one strand shown. An outline of the steps: as §1

The target of the next assay is ELF4 (Homo sapiens, UniProt Q99607 1-663). As to conditions: protein: recombinant; tags: N-terminal GST; dsDNA, one strand shown. A digest of the protocol:
as §1

Another assay has as its target T3, ELK4 (Homo sapiens, UniProt P28324-2 1-405).
T3 sequence: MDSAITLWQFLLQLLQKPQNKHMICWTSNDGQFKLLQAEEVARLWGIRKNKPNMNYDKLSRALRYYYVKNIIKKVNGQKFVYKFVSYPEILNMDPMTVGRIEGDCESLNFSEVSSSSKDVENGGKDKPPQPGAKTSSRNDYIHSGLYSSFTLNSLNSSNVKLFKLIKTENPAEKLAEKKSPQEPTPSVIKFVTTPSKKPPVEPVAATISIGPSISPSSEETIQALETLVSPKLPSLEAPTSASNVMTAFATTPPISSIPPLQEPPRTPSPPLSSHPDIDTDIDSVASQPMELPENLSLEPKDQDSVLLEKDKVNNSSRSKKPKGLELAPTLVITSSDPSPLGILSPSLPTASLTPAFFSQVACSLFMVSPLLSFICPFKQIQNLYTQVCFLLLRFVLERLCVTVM
Particulars: protein: recombinant; tags: N-terminal GST; dsDNA, one strand shown. An outline of the steps: as §1

For a further assay, the target named is T4, ETV2 (Homo sapiens, UniProt O00321 1-342).
T4 sequence: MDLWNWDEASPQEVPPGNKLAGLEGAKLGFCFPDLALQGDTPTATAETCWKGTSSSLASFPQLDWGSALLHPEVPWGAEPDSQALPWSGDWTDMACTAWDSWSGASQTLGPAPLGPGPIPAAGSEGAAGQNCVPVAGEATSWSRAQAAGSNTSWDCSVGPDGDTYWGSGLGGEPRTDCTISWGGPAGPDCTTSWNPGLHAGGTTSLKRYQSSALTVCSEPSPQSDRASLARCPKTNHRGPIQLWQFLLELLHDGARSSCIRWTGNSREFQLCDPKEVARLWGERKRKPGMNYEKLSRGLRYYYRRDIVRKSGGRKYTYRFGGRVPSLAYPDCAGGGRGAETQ
Particulars: protein: recombinant; tags: N-terminal GST; dsDNA, one strand shown. A digest of the protocol:
as §1

A further assay has as its target T5, ELF3 (Homo sapiens, UniProt P78545 1-371).
T5 sequence: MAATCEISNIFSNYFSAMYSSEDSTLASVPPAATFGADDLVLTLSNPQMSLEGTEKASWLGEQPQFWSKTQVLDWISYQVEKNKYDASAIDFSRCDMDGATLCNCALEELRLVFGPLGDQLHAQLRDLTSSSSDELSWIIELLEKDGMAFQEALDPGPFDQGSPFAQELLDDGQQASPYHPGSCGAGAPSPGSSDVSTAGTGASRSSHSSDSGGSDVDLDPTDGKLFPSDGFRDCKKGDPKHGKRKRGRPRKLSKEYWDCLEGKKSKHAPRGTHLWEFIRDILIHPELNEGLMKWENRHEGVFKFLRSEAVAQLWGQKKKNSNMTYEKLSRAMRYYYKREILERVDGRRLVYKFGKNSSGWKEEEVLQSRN
Particulars: protein: recombinant; tags: N-terminal GST; dsDNA, one strand shown. An outline of the steps: as §1

In another assay the target is CRX (Homo sapiens, UniProt O43186 1-299). Particulars: protein: recombinant; tags: N-terminal GST; dsDNA, one strand shown. A digest of the protocol: as §1
The target in the next assay is ETV1 (Homo sapiens, UniProt P50549 1-477). Particulars: protein: recombinant; tags: N-terminal GST; dsDNA, one strand shown. A digest of the protocol:
as §1

The target in a further assay is T6, ERF (Homo sapiens, UniProt P50548 1-548).
T6 sequence: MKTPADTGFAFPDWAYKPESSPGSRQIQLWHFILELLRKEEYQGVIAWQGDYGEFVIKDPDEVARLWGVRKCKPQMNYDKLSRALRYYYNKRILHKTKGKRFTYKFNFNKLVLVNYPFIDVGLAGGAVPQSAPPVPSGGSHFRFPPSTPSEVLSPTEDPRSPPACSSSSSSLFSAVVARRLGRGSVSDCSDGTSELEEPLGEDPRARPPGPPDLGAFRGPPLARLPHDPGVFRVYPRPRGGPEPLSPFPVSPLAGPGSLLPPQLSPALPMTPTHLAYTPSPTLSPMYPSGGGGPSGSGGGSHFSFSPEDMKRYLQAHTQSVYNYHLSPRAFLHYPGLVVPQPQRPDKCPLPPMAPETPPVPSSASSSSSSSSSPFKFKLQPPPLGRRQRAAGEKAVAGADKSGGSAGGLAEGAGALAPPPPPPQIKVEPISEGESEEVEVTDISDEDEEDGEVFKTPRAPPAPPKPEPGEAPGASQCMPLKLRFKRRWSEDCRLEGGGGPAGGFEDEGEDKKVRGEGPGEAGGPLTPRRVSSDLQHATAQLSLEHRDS
As to conditions: protein: recombinant; tags: N-terminal GST; dsDNA, one strand shown. An outline of the steps:
as §1

The target in the next assay is T7, ETV3L (Homo sapiens, UniProt Q6ZN32 1-361).
T7 sequence: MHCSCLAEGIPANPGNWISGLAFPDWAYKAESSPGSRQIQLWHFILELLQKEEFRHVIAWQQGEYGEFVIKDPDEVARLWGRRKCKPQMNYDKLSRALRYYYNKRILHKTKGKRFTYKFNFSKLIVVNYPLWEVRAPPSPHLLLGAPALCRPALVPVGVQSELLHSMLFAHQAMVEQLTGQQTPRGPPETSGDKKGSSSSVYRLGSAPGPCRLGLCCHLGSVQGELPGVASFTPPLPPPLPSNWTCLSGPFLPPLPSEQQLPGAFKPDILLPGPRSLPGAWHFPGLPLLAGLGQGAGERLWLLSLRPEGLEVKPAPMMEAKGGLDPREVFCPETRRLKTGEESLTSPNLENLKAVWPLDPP
Particulars: protein: recombinant; tags: N-terminal GST; dsDNA, one strand shown. A digest of the protocol:
as §1

The target in a further assay is T8, ETS2 (Homo sapiens, UniProt P15036 1-469).
T8 sequence: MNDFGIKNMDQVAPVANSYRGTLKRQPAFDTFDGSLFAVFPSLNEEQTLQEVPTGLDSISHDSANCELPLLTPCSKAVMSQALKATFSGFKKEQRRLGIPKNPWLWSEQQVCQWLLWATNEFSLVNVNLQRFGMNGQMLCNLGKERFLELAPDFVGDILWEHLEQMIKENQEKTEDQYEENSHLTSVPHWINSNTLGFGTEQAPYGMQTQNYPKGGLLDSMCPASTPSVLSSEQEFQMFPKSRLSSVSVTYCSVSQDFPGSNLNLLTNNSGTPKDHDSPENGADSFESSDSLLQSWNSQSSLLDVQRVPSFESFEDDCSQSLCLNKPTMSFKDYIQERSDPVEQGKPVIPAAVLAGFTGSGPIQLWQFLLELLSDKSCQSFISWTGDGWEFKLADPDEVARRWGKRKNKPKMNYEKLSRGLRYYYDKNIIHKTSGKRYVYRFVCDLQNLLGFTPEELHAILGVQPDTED
Particulars: protein: recombinant; tags: N-terminal GST; dsDNA, one strand shown. A digest of the protocol:
as §1

In the next assay the target is T9, SPDEF (Homo sapiens, UniProt O95238 1-335).
T9 sequence: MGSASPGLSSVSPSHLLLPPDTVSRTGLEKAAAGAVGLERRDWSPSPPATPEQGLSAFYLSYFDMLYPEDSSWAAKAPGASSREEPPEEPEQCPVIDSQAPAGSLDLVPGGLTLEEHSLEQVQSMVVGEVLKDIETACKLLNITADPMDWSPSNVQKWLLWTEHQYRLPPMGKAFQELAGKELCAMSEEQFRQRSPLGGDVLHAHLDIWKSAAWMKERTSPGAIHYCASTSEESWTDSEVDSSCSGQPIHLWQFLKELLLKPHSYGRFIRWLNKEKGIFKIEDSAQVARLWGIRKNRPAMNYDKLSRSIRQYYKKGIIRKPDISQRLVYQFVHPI
As to conditions: protein: recombinant; tags: N-terminal GST; dsDNA, one strand shown. An outline of the steps: as §1

The target in the next assay is T10, ETV7 (Homo sapiens, UniProt Q9Y603 1-341).
T10 sequence: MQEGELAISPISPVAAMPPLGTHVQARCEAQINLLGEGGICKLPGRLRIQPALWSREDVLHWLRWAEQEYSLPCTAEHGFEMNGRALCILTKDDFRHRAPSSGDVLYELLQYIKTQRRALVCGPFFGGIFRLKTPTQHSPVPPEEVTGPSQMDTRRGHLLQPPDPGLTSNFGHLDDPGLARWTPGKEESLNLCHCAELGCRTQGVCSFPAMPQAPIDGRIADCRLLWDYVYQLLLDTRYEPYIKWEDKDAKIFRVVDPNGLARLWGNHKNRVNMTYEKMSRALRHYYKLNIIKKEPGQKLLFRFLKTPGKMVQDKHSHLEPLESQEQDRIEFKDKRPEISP
As to conditions: protein: recombinant; tags: N-terminal GST; dsDNA, one strand shown. A digest of the protocol:
as §1

In the next assay the target is T11, ELF5 (Homo sapiens, UniProt Q9UKW6-2 1-255).
T11 sequence: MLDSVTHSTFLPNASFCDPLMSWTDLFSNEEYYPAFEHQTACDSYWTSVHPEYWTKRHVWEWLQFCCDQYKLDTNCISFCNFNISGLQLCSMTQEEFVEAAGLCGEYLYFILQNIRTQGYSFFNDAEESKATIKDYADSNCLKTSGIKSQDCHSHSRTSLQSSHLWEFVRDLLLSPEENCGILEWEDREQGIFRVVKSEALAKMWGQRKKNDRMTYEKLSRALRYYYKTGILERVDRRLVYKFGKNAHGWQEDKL
As to conditions: protein: recombinant; tags: N-terminal GST; dsDNA, one strand shown. A digest of the protocol:
as §1

The next assay addresses T12, ETV3 (Homo sapiens, UniProt P41162-2 1-143).
T12 sequence: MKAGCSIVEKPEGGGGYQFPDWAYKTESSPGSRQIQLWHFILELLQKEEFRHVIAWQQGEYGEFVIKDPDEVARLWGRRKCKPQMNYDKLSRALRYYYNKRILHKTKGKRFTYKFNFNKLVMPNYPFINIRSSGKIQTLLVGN
Particulars: protein: recombinant; tags: N-terminal GST; dsDNA, one strand shown. A digest of the protocol: as §1

Another assay concerns the target ETV6 (Homo sapiens, UniProt P41212 1-452). Particulars: protein: recombinant; tags: N-terminal GST; dsDNA, one strand shown. A digest of the protocol:
as §1

CRX, sequence (O43186 whole entry): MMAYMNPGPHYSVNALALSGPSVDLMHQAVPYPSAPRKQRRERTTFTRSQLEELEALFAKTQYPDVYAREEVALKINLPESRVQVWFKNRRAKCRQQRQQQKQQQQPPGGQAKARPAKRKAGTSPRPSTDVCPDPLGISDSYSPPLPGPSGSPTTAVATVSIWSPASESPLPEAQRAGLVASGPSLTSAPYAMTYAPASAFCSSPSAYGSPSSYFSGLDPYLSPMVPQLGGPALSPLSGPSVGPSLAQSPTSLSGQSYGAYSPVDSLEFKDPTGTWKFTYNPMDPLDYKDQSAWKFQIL
ETV6, sequence (P41212 whole entry): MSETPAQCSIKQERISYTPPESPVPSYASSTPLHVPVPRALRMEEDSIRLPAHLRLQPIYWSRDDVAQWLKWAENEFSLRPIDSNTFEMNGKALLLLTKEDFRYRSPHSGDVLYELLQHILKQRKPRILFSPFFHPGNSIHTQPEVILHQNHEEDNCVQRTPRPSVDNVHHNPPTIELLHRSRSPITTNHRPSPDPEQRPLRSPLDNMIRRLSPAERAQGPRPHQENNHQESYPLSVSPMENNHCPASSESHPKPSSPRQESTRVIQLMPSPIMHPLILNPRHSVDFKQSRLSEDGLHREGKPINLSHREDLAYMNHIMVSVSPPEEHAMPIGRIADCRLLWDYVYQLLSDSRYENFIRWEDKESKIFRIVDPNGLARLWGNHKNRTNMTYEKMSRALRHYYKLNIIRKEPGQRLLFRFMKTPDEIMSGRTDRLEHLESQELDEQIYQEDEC
ELF4, sequence (Q99607 whole entry): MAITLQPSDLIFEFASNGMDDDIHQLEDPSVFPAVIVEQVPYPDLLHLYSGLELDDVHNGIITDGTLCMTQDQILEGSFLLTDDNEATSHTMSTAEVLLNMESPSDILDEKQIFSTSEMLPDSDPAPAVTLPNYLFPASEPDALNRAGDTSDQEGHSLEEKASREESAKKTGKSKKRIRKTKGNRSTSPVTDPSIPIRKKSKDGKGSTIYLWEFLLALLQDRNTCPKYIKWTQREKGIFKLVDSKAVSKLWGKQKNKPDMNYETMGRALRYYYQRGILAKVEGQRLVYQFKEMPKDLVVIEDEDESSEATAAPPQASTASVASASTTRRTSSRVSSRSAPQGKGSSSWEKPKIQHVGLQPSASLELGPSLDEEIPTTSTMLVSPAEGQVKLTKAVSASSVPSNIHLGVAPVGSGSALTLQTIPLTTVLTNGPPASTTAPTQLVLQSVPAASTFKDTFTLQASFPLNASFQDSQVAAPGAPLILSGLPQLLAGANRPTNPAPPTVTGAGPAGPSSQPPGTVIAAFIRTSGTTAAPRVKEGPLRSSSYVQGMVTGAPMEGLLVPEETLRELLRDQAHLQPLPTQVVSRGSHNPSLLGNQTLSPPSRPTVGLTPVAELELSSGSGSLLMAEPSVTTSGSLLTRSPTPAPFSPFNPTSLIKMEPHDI
ETV5, sequence (P41161 whole entry): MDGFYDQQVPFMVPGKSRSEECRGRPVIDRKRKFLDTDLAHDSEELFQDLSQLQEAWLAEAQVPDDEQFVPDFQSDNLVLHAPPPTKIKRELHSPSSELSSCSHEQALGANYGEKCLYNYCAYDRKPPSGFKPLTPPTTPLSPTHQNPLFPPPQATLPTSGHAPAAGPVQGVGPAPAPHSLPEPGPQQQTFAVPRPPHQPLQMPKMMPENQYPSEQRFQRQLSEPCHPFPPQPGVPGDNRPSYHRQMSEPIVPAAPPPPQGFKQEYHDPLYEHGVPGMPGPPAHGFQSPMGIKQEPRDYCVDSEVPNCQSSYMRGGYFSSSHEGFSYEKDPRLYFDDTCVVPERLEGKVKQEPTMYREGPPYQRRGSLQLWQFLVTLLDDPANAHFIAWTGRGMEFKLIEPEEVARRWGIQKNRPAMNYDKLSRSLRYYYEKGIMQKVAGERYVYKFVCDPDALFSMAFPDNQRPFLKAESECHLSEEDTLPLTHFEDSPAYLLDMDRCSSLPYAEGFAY
HSF1, sequence (Q00613 whole entry): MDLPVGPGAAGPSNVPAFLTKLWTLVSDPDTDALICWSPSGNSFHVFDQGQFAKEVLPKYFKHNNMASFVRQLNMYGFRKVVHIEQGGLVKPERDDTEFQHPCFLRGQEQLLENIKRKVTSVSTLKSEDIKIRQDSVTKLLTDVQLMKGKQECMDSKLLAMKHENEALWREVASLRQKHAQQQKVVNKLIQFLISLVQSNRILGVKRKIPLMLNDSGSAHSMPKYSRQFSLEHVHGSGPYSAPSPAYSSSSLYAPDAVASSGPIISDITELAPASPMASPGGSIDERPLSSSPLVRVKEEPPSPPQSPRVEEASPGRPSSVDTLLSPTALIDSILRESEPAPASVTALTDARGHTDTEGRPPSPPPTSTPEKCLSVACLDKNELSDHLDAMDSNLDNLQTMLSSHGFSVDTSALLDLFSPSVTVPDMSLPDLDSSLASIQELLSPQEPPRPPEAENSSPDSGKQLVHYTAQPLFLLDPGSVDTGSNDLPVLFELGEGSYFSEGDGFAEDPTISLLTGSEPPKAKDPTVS
ETV1, sequence (P50549 whole entry): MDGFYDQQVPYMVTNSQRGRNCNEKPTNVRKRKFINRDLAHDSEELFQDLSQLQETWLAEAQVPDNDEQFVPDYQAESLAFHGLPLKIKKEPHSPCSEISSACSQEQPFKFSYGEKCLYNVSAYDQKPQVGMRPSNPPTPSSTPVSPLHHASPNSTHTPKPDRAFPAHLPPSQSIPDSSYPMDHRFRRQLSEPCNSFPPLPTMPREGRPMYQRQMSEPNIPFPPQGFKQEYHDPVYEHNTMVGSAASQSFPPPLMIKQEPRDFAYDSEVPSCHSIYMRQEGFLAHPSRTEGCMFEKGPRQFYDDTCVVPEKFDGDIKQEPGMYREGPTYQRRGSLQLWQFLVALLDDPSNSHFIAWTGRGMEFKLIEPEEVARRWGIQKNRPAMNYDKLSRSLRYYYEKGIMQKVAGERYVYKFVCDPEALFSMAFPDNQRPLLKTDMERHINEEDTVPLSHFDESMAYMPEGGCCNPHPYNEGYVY

Take CCCGAT: the binding signal is 1.27 fold enrichment (6-mer frequency, TF over GST control) with FEV; 1.2 fold enrichment (6-mer frequency, TF over GST control) in the assay with ETV5; 1.38 fold enrichment (6-mer frequency, TF over GST control) with HSF1; 1.29 fold enrichment (6-mer frequency, TF over GST control) in the assay with SPIC; 1.23 fold enrichment (6-mer frequency, TF over GST control) with ELF4; 1.11 fold enrichment (6-mer frequency, TF over GST control) in the assay with ELK4. Further, the binding signal with ETV2 is 1.02 fold enrichment (6-mer frequency, TF over GST control); with ELF3 it was 1.2 fold enrichment (6-mer frequency, TF over GST control); in the assay with CRX, 1.37 fold enrichment (6-mer frequency, TF over GST control); with ETV1, 1.08 fold enrichment (6-mer frequency, TF over GST control); with ERF, 1.22 fold enrichment (6-mer frequency, TF over GST control); in the assay with ETV3L, 1.14 fold enrichment (6-mer frequency, TF over GST control). In addition, the binding signal is 1.23 fold enrichment (6-mer frequency, TF over GST control) with ETS2; 1.11 fold enrichment (6-mer frequency, TF over GST control) with SPDEF; 1.24 fold enrichment (6-mer frequency, TF over GST control) with ETV7; 1.24 fold enrichment (6-mer frequency, TF over GST control) with ELF5; 1.21 fold enrichment (6-mer frequency, TF over GST control) with ETV3; 1.06 fold enrichment (6-mer frequency, TF over GST control) in the assay with ETV6.
